Molecules are shown by their SMILES. Compounds without any hit were thinned out: in the full panel of roughly 83,000, 20% have a hit.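 Treatment: one concentration, 48 hours, 96-well format. Scoring: percent growth, with anything below 10 considered active.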 A number with no mark means an inactive call. Activity calls are given as the source filed them.

From PubChem BioAssay (NCI) come the findings set out here.

Test in all cases: NCI-60 one-dose screen, 48 h (100 = growth as untreated, 0 = no growth, -100 = all killed)
Common to all, as to conditions: 10 µM unless noted

For assay [1], the system named is SR leukemia.
Assay [2] relates to RPMI-8226 leukemia.
Assay [3] has as its system OVCAR-8 ovarian.
Assay [4] has as its system OVCAR-5 ovarian.
The test system of assay [5] is SK-OV-3 ovarian.
Assay [6] has as its system IGROV1 ovarian.
Assay [7] has as its system OVCAR-3 ovarian.
For assay [8], the system named is HS 578T breast.
The subject of assay [9] is NCI/ADR-RES ovarian.
Assay [10] concerns MDA-MB-435 melanoma.
Assay [11] relates to SW-620 colon.
The test system of assay [12] is HCT-116 colon.
Assay [13] concerns HCC-2998 colon.
Assay [14] has as its system KM12 colon.
The test system of assay [15] is OVCAR-4 ovarian.
Assay [16] has as its system T-47D breast.
Assay [17] has as its system BT-549 breast.
Assay [18] deals with MCF7 breast.

In the case of `N#Cc1c2cccnc2c2nnc3cc(Cl)c(Cl)cc3n12`, the growth in assay [1] is 5.53% (active); in [2], 35.3%; in [3], -19.5% (active); in [4], 89.3%; in [5], 90%; in assay [6] it was 10.6%. In addition, the growth in assay [7] is -9.66% (active); in [8], -56.8% (active); in [9] it was -5.61% (active); in [10], 84.4%; in assay [11], -39% (active); in assay [12] it was -73.1% (active). Moreover, the figures for the growth in assay [13] and in assay [14] were 13.4% and 47.5%, respectively.

As to `COc1ccc(Cn2cc3c(c2-c2ccc(O)cc2)CCc2cnoc2-3)cc1`, the growth in assay [1] is 11.5%; in [2] it was 26.6%; in [3] it was 34.9%; in assay [15], 48.4%; in assay [5] it was 12%; in assay [6], 19.7%. Besides, the growth is -14.7% (active) in assay [7]; 5.28% (active) in [8]; -1.58% (active) in assay [9]; 50% in [16]; 44.4% in [17]; -39.4% (active) in [10]. For the same molecule, the growth was 22.5% in assay [11]; 14.7% in [18]; 11.1% in assay [12]; -21.1% (active) in assay [13]; 11.8% in [14].

With `COc1cc2cn3c4ccc(O)cc4[nH]c(=O)c3c2cc1OC`, the growth is -17.5% (active) in assay [1]; -2.13% (active) in [2]; 0.127% (active) in assay [3]; 30% in assay [4]; -3.23% (active) in assay [6]; -13.9% (active) in assay [7]. Moreover, the growth in assay [8] was -11.2% (active); in [9], 24.7%; in assay [10] it was 9.28% (active); in assay [11], 16.8%; in [18], -77.9% (active); in assay [12] it was -100% (active). The growth was 13.1% in [13] and -2.22% (active) in [14].

With `O=c1c2c(c3ccccc3n1-c1ccccc1)NC(=S)NC2c1ccc(Cl)cc1` (configuration not stated), the growth is 26% in [1]; 8.62% (active) in [2]; 41.3% in assay [3]; 45.5% in [4]; 50.3% in assay [5]; -3.16% (active) in [8]. For the same molecule, the growth was 78.3% in assay [9]; 67.4% in [16]; 30.4% in assay [10]; 57.1% in [11]; 60% in assay [18]; 16.1% in assay [12]. In addition, in assay [13], the growth is 35.7%.

For the molecule `COc1ccc(/C=C(/C(=O)N2CCCCC2)c2cc(OC)c(OC)c(OC)c2)cc1`, the growth in [1] was 13.6%; in assay [2], 15.7%; in assay [3], 34.4%; in assay [15] it was 56.8%; in assay [5], 27.6%; in assay [6], 42%. Moreover, the growth in [7] is -19.2% (active); in assay [8], 20.9%; in [9] it was 6.26% (active); in assay [16], 45.8%; in assay [17] it was 53.6%; in assay [10] it was -51.3% (active). For the same molecule, the growth in [11] is 23.2%; in assay [18], 18.2%; in [12], 17.6%; in [13], 46.8%; in assay [14], 16%.

For the molecule `C/C(CCC(=O)O)=N/Nc1ccc([N+](=O)[O-])cc1`, the growth in [1] is 40.6%; in assay [2], 51.9%; in assay [3], 70.4%; in [4] it was 68.1%; in assay [6], 103%; in assay [7], 89.9%. Further, the growth in assay [8] is 92.9%; in assay [9], 49.6%; in [17], 89.1%; in assay [10] it was 38.6%; in assay [11], 72.6%; in assay [18], 65.2%. Besides, the results for the growth in assay [12], in assay [13] and in [14] were 56.8%, 59.9% and 27.1%, respectively.

As for `CC1C(=O)CCCC1=O`, the growth in [1] was 97.6%; in [2] it was 101%; in [3] it was 107%; in assay [4], 104%; in assay [5], 108%; in assay [6] it was 102%. In addition, the growth in [7] was 118%; in [9] it was 113%; in [16], 96.1%; in [17], 104%; in assay [10], 105%; in assay [11] it was 113%. Also, the growth was 95.8% in [18], 113% in assay [12], 109% in [13] and 113% in assay [14].

For `CCOC(=O)CSSCC(=O)OCC`, the growth is 88.7% in assay [1]; 98.6% in [2]; 101% in [3]; 108% in assay [4]; 102% in [5]; 110% in assay [6]. For the same molecule, the growth in assay [7] is 110%; in assay [9] it was 110%; in assay [16], 94.4%; in assay [10] it was 99.4%; in assay [11], 111%; in [18] it was 95.2%. The figures for the growth in assay [12], in assay [13] and in assay [14] were 108%, 108% and 105%, respectively.

With `Cc1sc(NC(=O)c2ccc(C(C)(C)C)cc2)c(C(=O)O)c1C`, the growth is 62.8% in assay [1]; 47.2% in [2]; 56.5% in [3]; 94% in assay [4]; 103% in assay [5]; 70.9% in assay [6]. Also, the growth is 71.7% in [7]; 58.9% in [9]; 87.5% in assay [16]; 88.8% in [17]; 96.1% in assay [10]; 60% in [11]. The growth in [18] was 62.2%; in assay [12], 45.3%; in assay [13], 71.2%; in assay [14], 28.8%.
